Reference: PubChem BioAssay AID1851 (National Center for Advancing Translational Sciences (NCATS), 2009)
Screen size: about 16,000 compounds; about 2,600 (16%) were called active. Inconclusive results (about 20%) are left out. Calls follow the shape of the dose curve; as a rule, active = well fitted curve in the direction sought with a large enough effect; inconclusive = small, poorly fitted or top-dose-only effect, or effect the other way; inactive = no such curve, though single readings can be large or run the other way. A selection follows. Peptide text beside a SMILES is read from it. * marks the point of attachment. Boc = CC(C)(C)OC(=O)*

What follows are molecules tested against Cytochrome P450 2D6 (Homo sapiens) (UniProt P10635) (assay: Cytochrome panel assay with activity outcomes). Settings: recombinant CYP, pro-luciferin dealkylation, luminescence, p450-cyp2d6; series mostly up to 57.1 µM.
Chain of Cytochrome P450 2D6 (Homo sapiens) (P10635 whole entry, looked up): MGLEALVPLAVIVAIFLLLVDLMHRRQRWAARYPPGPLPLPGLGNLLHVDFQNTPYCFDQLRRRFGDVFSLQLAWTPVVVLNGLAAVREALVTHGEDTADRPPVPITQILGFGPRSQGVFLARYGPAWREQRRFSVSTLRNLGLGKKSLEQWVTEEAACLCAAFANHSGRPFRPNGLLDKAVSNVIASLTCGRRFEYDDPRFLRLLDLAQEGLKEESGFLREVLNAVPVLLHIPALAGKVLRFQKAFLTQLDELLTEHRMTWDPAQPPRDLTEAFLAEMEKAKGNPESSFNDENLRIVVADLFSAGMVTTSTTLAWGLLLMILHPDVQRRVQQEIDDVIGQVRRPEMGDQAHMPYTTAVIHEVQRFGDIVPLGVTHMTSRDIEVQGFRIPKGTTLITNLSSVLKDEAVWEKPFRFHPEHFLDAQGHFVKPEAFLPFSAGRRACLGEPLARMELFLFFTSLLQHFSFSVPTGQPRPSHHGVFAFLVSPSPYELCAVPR
% is scaled to controls: 0 for no effect and ±100 for the full control effect.

AC50, inactive:
CS(=O)(=O)N1CCC[C@@]2(CCN(C(=O)Nc3ccccc3)C2)C1, O=c1oc(-c2cccs2)nc2ccc(Br)cc12, Cc1ccc(CNC(=O)C2CC(c3ccccc3[N+](=O)[O-])=NO2)o1 (stereo not drawn), CCOC(=O)C(NC(C)=O)C(=O)O (stereo not drawn), CCCCCCC/C=C\CCCCCCCCC(=O)O, Cc1ccc(OCC(=O)Nc2ccccc2-c2ccccc2)cc1, COC(=O)[C@@]1(Cc2ccc(F)cc2)[C@H]2c3cc(C(=O)N4CCCC4)n(Cc4ccc(OC(F)(F)F)cc4)c3C[C@H]2CN1C(=O)c1ccccc1, O=C(C1CCN(S(=O)(=O)c2cccc3cccnc23)CC1)N1CCN(c2ccccn2)CC1, C/C(=N/NC(=O)c1cccs1)c1ccc(NC(=O)COc2ccc(Cl)cc2Cl)cc1, CN1C(=O)NC(c2ccc(O)cc2)C(C(=O)c2cccs2)C1(O)C(F)(F)F (stereo not drawn), OC[C@@H]1O[C@@H](n2cnc3c(NC4CCCC4)ncnc32)[C@@H](O)[C@H]1O, Cc1[nH]n2c(=O)c(C#N)c(-c3ccccc3)nc2c1-c1ccccc1, Cc1ccc2nc(NC(=O)CSCC(=O)OCC(=O)c3ccc(Br)cc3)sc2c1, O=c1c(-c2ccc(F)cc2)nc2cnc(N3CCNCC3)nc2n1C1CC1, CC(C)(C)C(=O)N(CCN(C(=O)C(C)(C)C)c1ccccc1)c1ccccc1, CC(C)(CO)[C@H](O)C(=O)NCCCO, COC(=O)c1ccccc1N/C=C1\CCc2c(c(C)nn2-c2ccccn2)C1=O, O=C(CSc1nc(-c2ccccc2)nc2ccccc12)Nc1nccs1, CC(C)c1ccc(N(C(=O)C(F)(F)F)C(C(=O)NC2CCCCC2)c2ccncc2)cc1 (stereo not drawn), COc1ccc(/C=N/n2cnc3c([nH]c4ccc(Br)cc43)c2=O)cc1CN1CCOCC1, COc1ccc(N(C)C(=O)c2ccc3nc(-c4ccccc4)c(-c4ccccc4)nc3c2)cc1, O=[N+]([O-])c1cccc(/C=N/Nc2cc(Cl)nc(-c3ccccc3)n2)c1, COCCn1c(=O)c(-c2ccccc2)nc2cnc(Oc3ccccc3)nc21, COc1ccc(C(=O)c2c[nH]c(C(=O)NCc3cccs3)c2)cc1, O=C(NN=C1c2ccccc2-c2ccccc21)c1ccccn1, N#Cc1ccc(-c2ccc(F)cc2)nc1Sc1ccccc1, CCOC(=O)c1[nH]c2cc3c(cc2c1NC(=O)CN1CCC2(CC1)OCCO2)OCO3, O=C(Cc1ccc2c(c1)CCCC2)Nc1ccccc1Br, CCCCn1nc2cc(C(=O)NCc3ccc(C(F)(F)F)cc3C(F)(F)F)ccc2c1OCC, O=C(CSc1nc2ccccc2o1)NC(=O)NCc1ccccc1, O=C(OC1CCN(c2ccc([N+](=O)[O-])cc2)CC1)c1ccccc1, CCOC(=O)C(NC(C)=O)C(OC(C)=O)c1cccc(N(CCO)CCO)c1 (stereo not drawn), O=C(/C=C\c1ccc(O)c(O)c1)O[C@@H]1C[C@](O)(C(=O)O)C[C@@H](O)[C@@H]1O, CC(OC(=O)Cn1c(C(F)(F)F)nc2ccccc21)C(N)=O (stereo not drawn), Cc1nc(SCC(=O)Nc2c(C)n(C)n(-c3ccccc3)c2=O)nc(C)c1C, CC(C)(C)NC[C@H](O)COc1cccc2c1CCCC2=O, Cc1ncc([N+](=O)[O-])n1CC(=O)NCc1ccccc1, Cc1nnc(-c2cnn(-c3ccccc3)c2N)n1Cc1ccccc1, CCC(CC)C(=O)NCCN1CCN(C(=O)C(CC)CC)CC1, CCOC(=S)NC(=O)c1sc2ccccc2c1Cl, Cc1ccccc1C(=O)Nc1cccc(NC(=S)NC(=O)c2cccs2)c1, COc1ccc(C(=O)Nc2ccc(F)cc2F)cc1OC, Cc1ccc(-n2nnnc2Sc2nc([N+](=O)[O-])nn2C)cc1C, N#CC(c1ccccc1F)(c1ncc(C(F)(F)F)cc1Cl)N1CCOCC1 (stereo not drawn), CCCC[C@@H]1C[C@H]1C(NC(=O)c1ccc(-c2ccccc2)cc1)c1ccc(-c2ccccc2)cc1 (stereo partly drawn), CNc1cc(N2CCCCCC2)ccc1[N+](=O)[O-], CC1(CCC#N)N=C(SCCC#N)N(c2ccccc2)C1=O (stereo not drawn), O=C1NC(=S)N/C1=C/c1cccc([N+](=O)[O-])c1O, COc1ccc2c(c1)c(CC(=O)O)c(C)n2Cc1ccc(Cl)cc1, COC(=O)[C@](C)(N)Cc1ccc(O)cc1, O=C(O)C1CCCCC1C(=O)Nc1cc(Cl)ccc1Cl (stereo not drawn), CN(C)C(=O)c1ccc(-c2nccc(Nc3ccc(F)cc3)n2)cc1, COC(=O)[C@H]1C[C@@H]1[C@H](NC(=O)c1ccccc1)c1ccccc1, COc1ccc(-n2c3c(c(=O)[nH]c2=O)C(C(F)(F)F)(C(F)(F)F)N=C(CC(C)C)N3)cc1, CCC(C)NS(=O)(=O)c1ccc(NC(=O)CCC2CCCCC2)cc1 (stereo not drawn), Cc1nc2ccccc2n1CC(=O)N/N=C\c1ccccn1, COc1cc(OC)cc(C(=O)NC(=S)Nc2ccc(Cl)c(C(=O)O)c2)c1, Cc1nn(-c2ccc(F)cc2)c(Cl)c1/C=C(\CCC(=O)O)c1nc2ccccc2s1, Cc1cc(Cl)ccc1Oc1ncnc2oc(-c3ccccc3)cc12, COc1cc(C2C(C(=O)c3cccs3)=C(O)C(=O)N2Cc2ccco2)cc(OC)c1OC (stereo not drawn), COc1ccc(CSc2nnnn2C)cc1[N+](=O)[O-], O=C(NCc1ccccc1)c1sc(=S)n2c1[nH]c(=O)c1ccccc12, CC(C)C(NC(=O)OC(C)(C)C)C(=O)N1CCCC1C(=O)NC(Cc1ccccc1)C(N)=O (stereo not drawn) (Boc-Val-Pro-Phe-NH2; configuration not given here), O=C1c2ccccc2C(=O)N1CCSC(=S)N1CCOCC1, O=C(NC(Cc1ccccc1)C(=O)O)/C(=C\c1ccco1)NC(=O)c1ccc(Br)cc1 (stereo not drawn), O=C(O)/C=C/c1cn(-c2ncc(C(F)(F)F)cc2Cl)c2ccccc12, CCCCNC(=O)C1CC(=O)N(CCC(C)C)C1 (stereo not drawn), O=C(Oc1ccccc1)N1CCC[C@@]2(CCN(c3ncccn3)C2)C1, Cc1nn(CCc2n[nH]c(=S)n2-c2ccc(F)c(Cl)c2)c(C)c1[N+](=O)[O-], COc1cccc(NC(=O)CSc2nnc(CN3CCOCC3)n2C)c1, O=C(c1cn(-c2ccccc2)nc1-c1cccs1)N1CCOCC1, Cc1ccc(N=Cc2nc(/C=C/c3cccc([N+](=O)[O-])c3)oc2O)cc1

AC50, active:
O=C(CCN1CCN(CC(=O)Nc2ccccc2Cl)CC1)Nc1ccccc1F 1.26 µM, CCc1c(C)nc(N)n2c(SCC(=O)Nc3ccccc3)nnc12 1.41 µM, COc1ccc(CCNC(=O)CCCCCN2C(=O)c3ccccc3C2=O)cc1 5.01 µM, Cn1cccc1C(=O)N1CCC2(CC1)CN(C(c1ccccc1)c1ccccc1)C2 3.16 µM, CCOC(=O)CCCc1c[nH]c2ccccc12 17.8 µM, c1ccc(-c2nc3ccccn3c2NCc2ccc3c(c2)OCO3)cc1 3.98 µM, COc1ccc(S(=O)(=O)N2CCCN(CCC(=O)Nc3cccc(C(F)(F)F)c3)CC2)cc1 8.91 µM, CC(C)CN1CCCC2(CCN(C(=O)c3cc(C(F)(F)F)cc(C(F)(F)F)c3)CC2)C1 10 µM, CC(C)NCCCOc1ccc(Cl)cc1Br 0.178 µM, COc1ccc(O[C@H]2C=C[C@@H](c3ccccc3)O[C@H]2COC(=O)CC/C(C)=N\O[C@@H](C)CN2CCCc3nc(C)c(C)cc32)cc1 3.16 µM, Fc1ccc(Nc2ccnc(-c3ccc4c(c3)OCO4)n2)cc1 10 µM, COc1ccc2[nH]cc(CCNc3nc(-c4ccoc4)nc4ccccc34)c2c1 12.6 µM, CN(C)CC[C@H](c1ccc(Cl)cc1)c1ccccn1 31.6 µM, O=S(=O)(c1ccccc1)N1CCC2(CCCN(c3ccccn3)C2)CC1 12.6 µM, Cc1ccccc1CS(=O)(=O)CCC(=O)NCCCN1CCN(c2ccccc2F)CC1 3.55 µM, COc1ccccc1CN1CCCC2(CCN(C(=O)c3ccco3)CC2)C1 2.51 µM, CC(=O)N1CCC2(CCCN(C(c3ccccc3)c3ccccc3)C2)CC1 7.94 µM, CCOc1cc(CNCCc2ccc(S(N)(=O)=O)cc2)cc(Cl)c1OCc1ccccc1 0.355 µM, Clc1ccc(CSc2nnc(-c3cccnc3)o2)cc1 14.1 µM, O=C(CCc1ccccc1)Nc1nncs1 14.1 µM, O=C(CSc1nnnn1C1CCCC1)Nc1ccc(F)cc1 14.1 µM, CCOc1cccc(CNCCNC(=O)c2nonc2N)c1 2.24 µM, CN(Cc1ccco1)c1ncnc2ccc(-c3ccccc3C(F)(F)F)cc12 10 µM

activity, negative = inhibition, inactive:
C[C@@]1(C(=O)O)CCC[C@@H]1C(=O)O 9.41% [at 11.4 µM], CO[C@H]1COC(=O)C/C=C\[C@H](C)[C@@H](NS(=O)(=O)c2ccc(C)cc2)COC(=O)CCC[C@@H]1C 8.76% [at 11.4 µM], Cn1cnc([N+](=O)[O-])c1SCC(=O)O -1.18% [at 11.4 µM], O=C(O)CSc1ccn(Cc2ccccc2)c1 9% [at 11.4 µM], CNS(=O)(=O)c1ccccc1C(=N)c1ccccc1 19.2% [at 11.4 µM], COC(=O)C/C=C\[C@@H](C)[C@@H](/C=N\OC[C@@H](C)[C@H](OCc1ccccc1)C(C)C)OC -9.09% [at 11.4 µM], O=C(O)CC1(CC(=O)O)Nc2ccccc2SC1=O 8.66% [at 11.4 µM], CC(C)C(O)(C(C)C)C(C)C 8.61% [at 11.4 µM]
